Only some compounds are listed: those with a hit (about 3.8% of all), similar ones and a draw of the others.
Nrf2 ARE act: activates Nrf2 signaling. Potency, µM (highest dose often 46.1 µM), usual class: activators. AREc32 ARE-luciferase reporter (MCF7-derived line), luminescence, 24 h. actives 0.31% (n = 410,000); note: nearly all actives have a fitted effect of over 65% in size
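AREc32 cells carrying an ARE-driven firefly luciferase reporter were seeded at 1000 cells/well in OPTI-MEM with 5% FBS, then exposed to compound for 24 hr at 37 deg C. Luminescence was read with Steady-Glo after 30 min at RT.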
A549 viability: A549 cytotoxicity, counter-screen for Nrf2 inhibitors. actives 0.16% (n = 390,000). Potency, µM (doses to about 46 µM), actives largely listed as inhibitors. A549 ARE-Fluc cells, CellTiter-Fluor viability, 18-24 h
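Cytotoxicity counterscreen: CellTiter-Fluor fluorescence was measured in A549 ARE_Fluc cells after 18-24 h of compound exposure in a concentration series. The subsequent BugLite luminescent read reports ARE-luciferase activity.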
Nrf2 inh: blocks Nrf2 signaling | AID 504444 | actives 2.1% (n = 360,000) | Potency, µM (series often up to 46 µM), most hits filed as inhibitors | A549 ARE-Fluc reporter, luciferase luminescence, 18-24 h; note: nearly all actives have a fitted effect of over 60% in size
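Concentration-response testing used A549 ARE_Fluc cells at 5000 cells/well. Following an 18-24 h compound incubation, viability was read by fluorescence (Ex 405/Em 525) and luciferase output by luminescence.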
ELG1 DNA repair: blocks ELG1-dependent DNA repair in HEK293T cells; HEK293T ELG1-luciferase reporter, luminescence, 16 h; DNA damage induced by 5-fluorouridine; Potency, µM (series often up to 46.1 µM), actives largely listed as inhibitors; actives 2.3% (n = 330,000); note: nearly all actives have a fitted effect of over 55% in size
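Cells (2,000 per well) received 5-fluorouridine plus test compound or DMSO and were incubated 16 hr at 37 °C, 5% CO2. Luciferase activity was read by luminescence 30 min after ONE-Glo addition; signal suppression marked inhibition of damage-induced ELG1 function.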
mIDH1 inhibitor: blocks human mutant IDH1 R132H enzyme. O75874. IDH1-R132H enzyme, NADPH consumption, diaphorase/resazurin fluorescence. Potency, µM (series often up to 76.6 µM), usual class: inhibitors. actives 0.093% (n = 390,000); note: nearly all actives have a fitted effect of over 65% in size
Target sequence (O75874 whole entry R132H, stated change not applied): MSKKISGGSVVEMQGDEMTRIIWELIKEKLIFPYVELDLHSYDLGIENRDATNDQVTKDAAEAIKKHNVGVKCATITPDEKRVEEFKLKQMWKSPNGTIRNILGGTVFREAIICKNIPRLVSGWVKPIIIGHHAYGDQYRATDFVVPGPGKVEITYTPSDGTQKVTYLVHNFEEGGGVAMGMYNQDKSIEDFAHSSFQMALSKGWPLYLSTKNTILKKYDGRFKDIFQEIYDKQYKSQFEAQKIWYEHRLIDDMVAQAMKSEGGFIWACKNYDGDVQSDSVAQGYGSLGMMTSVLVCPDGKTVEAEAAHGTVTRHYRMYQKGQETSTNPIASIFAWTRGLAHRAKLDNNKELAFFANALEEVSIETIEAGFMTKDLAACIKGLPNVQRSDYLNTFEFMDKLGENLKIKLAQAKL
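IDH1-R132H (0.5 ug/mL) preincubated 30 min with compound, then NADPH (0.016 mM) and alpha-KG (2 mM) added; 80 min at RT, pH 7.5. Remaining NADPH coupled via diaphorase/resazurin to fluorescence (540/590 nm); concentration-response curves normalized to no-enzyme control.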
Of the large screens only hits and unclear results are named; the others gave an inactive call. Calls come from the whole dose curve; as a rule, active = well fitted curve in the direction sought with a large enough effect; inconclusive = small, poorly fitted or top-dose-only effect, or another doubt; inactive = no such curve, though single readings can be large; an effect the other way counts as inactive or inconclusive.

CCCCn1c(N)c(N(CCC(C)C)C(=O)COC(=O)c2ccc([N+](=O)[O-])s2)c(=O)[nH]c1=O	Nrf2 inh 23µM, ELG1 DNA repair inconclusive
Cc1cc2c(s1)c1cnn(Cc3cccc(Cn4ncc5c6sc(C)cc6n(C)c5c4=O)c3F)c(=O)c1n2C	none (no result: Nrf2 ARE act, ELG1 DNA repair, mIDH1 inhibitor)
CN1CC(c2ccccc2Cl)C2(COc3ccccc3C2=O)C12C(=O)Nc1ccccc12 (stereo not given)	Nrf2 inh 21µM, ELG1 DNA repair inconclusive
CCOc1ccc(/C=N/NC(=O)c2cc3c(OC)cc(OC)cc3[nH]2)cc1OC	Nrf2 inh inconclusive, ELG1 DNA repair 23.1µM
CC(=O)Nc1ccc(NC(=O)CN(c2ccc(F)cc2)S(=O)(=O)c2ccc3c(c2)OCCO3)cc1	none (no result: Nrf2 inh)
COC(=O)C(=C/C(C)=C/c1cccs1)C(=O)OC	Nrf2 ARE act 14.1µM
CC(C)(C)NC(=O)/C(=C\c1ccco1)NC(=O)c1cccs1	none
CN(C(=O)c1ccc2c(c1)SC1=NS(=O)(=O)CCN12)C(c1ccccc1)c1ccccc1	ELG1 DNA repair 26µM
CCOC(=O)c1cc(S(=O)(=O)Nc2ccccc2OCC)[nH]n1	none (no result: Nrf2 inh, ELG1 DNA repair)
COc1ccc(S(N)(=O)=O)cc1C(=O)OCC(=O)N1c2ccccc2NC(=O)C1(C)C	none
Nc1ccc2oc(Cc3ccc(Cl)cc3)nc2c1	none (no result: ELG1 DNA repair, mIDH1 inhibitor)
CCOc1ccc2nc(NC(=O)c3ccc(S(=O)(=O)N4CCOCC4)cc3)sc2c1	Nrf2 inh inconclusive
CCC(=O)n1nc(NCc2ccc(OC)c(OC)c2)nc1NCc1ccc(OC)c(OC)c1	ELG1 DNA repair 10µM (no result: Nrf2 inh)
Cc1ccc(Nc2c([N+](=O)[O-])c(=O)oc3ccccc23)cc1	Nrf2 ARE act inconclusive, A549 viability inconclusive, Nrf2 inh 18µM, ELG1 DNA repair inconclusive
CCOc1ccc(C(=O)c2cn(Cc3ccc(OC)cc3)c3cc(OC)c(OC)cc3c2=O)cc1	none (no result: ELG1 DNA repair)
CC(NC(=O)c1cccc2c1Oc1ccccc1S2)C(=O)O (stereo not given)	none (no result: A549 viability, Nrf2 inh, ELG1 DNA repair, mIDH1 inhibitor)
Cc1ccc(-n2c(O)c(/C=N/Nc3ccc(S(=O)(=O)N4CCOCC4)cc3[N+](=O)[O-])c3ccccc3c2=O)c(C)c1	A549 viability inconclusive, Nrf2 inh 18µM, ELG1 DNA repair inconclusive
O=C(CSc1nc2cc(C(=O)NC3CCCC3)ccc2c(=O)n1CC1CCCO1)c1ccc(F)cc1 (stereo not given)	none (no result: ELG1 DNA repair)
CCCC(=O)NC(c1ccco1)c1cc(Cl)c2cccnc2c1O (stereo not given)	A549 viability inconclusive, Nrf2 inh inconclusive, ELG1 DNA repair inconclusive
O=C(COc1cccc(C(F)(F)F)c1)N1CCN(c2ccc(O)cc2)CC1	ELG1 DNA repair 16µM
N#CC1=C(N)Oc2c(oc(CO)cc2=O)C1c1ccsc1 (stereo not given)	none
CSc1ccccc1NC(=O)CN(C)C(=O)c1ccc(NC(=O)c2cccs2)cc1	Nrf2 inh inconclusive, ELG1 DNA repair 20.6µM
C/C(=N\NC(=O)c1ccc(Cl)c(Cl)c1)c1ccc(Br)s1	Nrf2 inh 7.3µM
Cc1c(C(=O)NCc2ccc3c(c2)OCO3)oc2ccc(S(=O)(=O)N3CCCC3)cc12	Nrf2 inh inconclusive, ELG1 DNA repair 7.3µM
COc1cc(NC(=O)c2c(C)nn(-c3ccc(F)cc3)c2-n2cccc2)cc(OC)c1	none (no result: ELG1 DNA repair)
CN(C)S(=O)(=O)N1CCC(Oc2cccc(C(=O)NCCC3=CCCCC3)c2)CC1	Nrf2 inh inconclusive, ELG1 DNA repair 13µM
Cc1cccc(S(=O)(=O)Nc2nc3ccccc3nc2NCc2ccco2)c1	Nrf2 inh inconclusive
O=S(=O)(Nc1nc2ccccc2nc1NCc1ccco1)c1ccc(Cl)cc1	Nrf2 inh 21µM
COc1ccc(-c2noc(CSc3nnc(Cc4ccccc4)n3-c3ccc(F)cc3)n2)cc1	Nrf2 inh inconclusive (no result: ELG1 DNA repair)
COc1ccc(OC2CCN(S(=O)(=O)c3ccc(OC)c(OC)c3)CC2)cc1	Nrf2 inh 16µM
O=c1c2sc3nc(N4CCOCC4)c4c(c3c2ncn1-c1ccccc1)CCCC4	Nrf2 inh 13µM, ELG1 DNA repair inconclusive, mIDH1 inhibitor inconclusive
COc1ccc(-c2nn(-c3ccccc3)cc2C(=O)O)cc1OC	A549 viability inconclusive
FC(F)(F)c1nc(N2CCCC2)ncc1-c1nnnn1-c1ccc(Cl)cc1	Nrf2 inh 13µM, ELG1 DNA repair inconclusive
O=C(CCN1CCN(c2ccccc2)CC1)N/N=C/c1ccc([N+](=O)[O-])o1	A549 viability inconclusive, Nrf2 inh 21µM
O=c1oc2ccccc2c(Nc2ccc3ccccc3c2)c1[N+](=O)[O-]	A549 viability inconclusive, Nrf2 inh inconclusive
N#CC1=C(N)Oc2c(ccc3ccccc23)C1c1ccsc1 (stereo not given)	Nrf2 ARE act 8.9µM, A549 viability inconclusive, Nrf2 inh inconclusive, ELG1 DNA repair inconclusive
CC(=O)Nc1ccc(NC(=O)c2ccc(N(C)S(=O)(=O)c3ccc(C)cc3)cc2)cc1	none
COc1cc2nc(CSc3nc(-c4ccc(F)cc4)cs3)[nH]c(=O)c2cc1OC	Nrf2 inh inconclusive, ELG1 DNA repair 23µM
O=C(Nc1ccccc1)c1ccc(F)c(S(=O)(=O)N2CCOCC2)c1	ELG1 DNA repair 15µM
Nc1n[nH]c2c1C1(CCCCC1)Cc1ccccc1-2	A549 viability inconclusive, Nrf2 inh inconclusive
CCOc1ccc(N(C)S(=O)(=O)c2ccc3[nH]cc(C(=O)NCC4CCCO4)c(=O)c3c2)cc1 (stereo not given)	ELG1 DNA repair 23µM (no result: Nrf2 inh)
Cc1ccc(C)[n+](CC(=O)c2ccc(-c3ccccc3)cc2)c1	ELG1 DNA repair 7.3µM
CN(C)S(=O)(=O)Oc1ccc(C(=O)Nc2cccc(C(F)(F)F)c2)cc1	A549 viability inconclusive, Nrf2 inh 23µM, ELG1 DNA repair 21µM
CSc1cccc(NC(=O)C2CCCN(S(=O)(=O)c3ccc(F)cc3)C2)c1 (stereo not given)	ELG1 DNA repair 21µM (no result: Nrf2 inh)
COc1cc(C(=O)NCC(=O)N2CCN(S(=O)(=O)c3ccccc3C(F)(F)F)CC2)cc(OC)c1OC	ELG1 DNA repair inconclusive
CSc1ccc(/C=C/c2ccc3cccc(O)c3n2)cc1	Nrf2 inh inconclusive, ELG1 DNA repair inconclusive
O=C(CCCSc1nc2ccccc2s1)NCc1ccco1	ELG1 DNA repair inconclusive
O=C(Nc1cc(=O)c2ccccc2o1)N1CCCCC1	Nrf2 inh inconclusive, ELG1 DNA repair 15µM (no result: A549 viability)
CC(C)Cc1nnc(NC(=O)CCC(=O)N2CCN(c3ccc([N+](=O)[O-])cc3)CC2)s1	A549 viability inconclusive, Nrf2 inh inconclusive, ELG1 DNA repair 9.2µM
COCC(=O)n1nc(NCc2ccc(OC)cc2)nc1NCc1ccc(OC)cc1	none
CC(C)(C)OC(=O)CC(=O)NNC(=O)c1cc2ccccc2[nH]1	none (no result: Nrf2 ARE act, ELG1 DNA repair, mIDH1 inhibitor)
CCCCCN(C(=O)CCC(=O)OCC(=O)N(C)c1ccccc1)c1c(N)n(CCCC)c(=O)[nH]c1=O	none
CC(/C=N/NC(=O)Cc1cccs1)=C\c1ccco1	Nrf2 ARE act 14.1µM, ELG1 DNA repair inconclusive
COCCNC(=O)c1c[nH]c2ccc(S(=O)(=O)N(C)c3ccc(C)c(C)c3)cc2c1=O	Nrf2 inh inconclusive, ELG1 DNA repair inconclusive

Compound activity from PubChem BioAssay.
